Growth data for 14 compounds are collected here from PubChem BioAssay (NCI).

Holding throughout (assay): NCI-60 one-dose screen, 48 h (100 = growth as untreated, 0 = no growth, -100 = all killed)
Common to all, as to settings: 10 µM unless noted

Assay [1] deals with T-47D breast.
Assay [2] has as its system BT-549 breast.
The subject of assay [3] is MDA-MB-435 melanoma.
The test system of assay [4] is SW-620 colon.
Assay [5] relates to MCF7 breast.
The test system of assay [6] is HCT-116 colon.
Assay [7] has as its system HCC-2998 colon.
Assay [8] deals with KM12 colon.

About 83,000 compounds went through this panel and 20% of them were active in at least one assay; those are over-represented in the sample as a whole.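 Interpretation: 100, growth as untreated; towards 0, rising growth inhibition; 0, no net growth; 0 to -100, cell death. Compounds scoring below 10 were considered active.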 Unmarked numbers belong to inactive results. The source made the active and inactive calls.

For `Cc1cccc(-c2nnc(SCC(=O)Nc3ncc(Cc4ccccc4)s3)n2N2C(=O)CSC2=S)c1`, the growth in assay [1] is 43.8%; in assay [2], 78.5%; in assay [3], 48.5%; in assay [4] it was 49.6%; in assay [5], 56.2%; in assay [6], 25%. Also, the results for the growth in assay [7] and in assay [8] were 70.9% and 71.7%, respectively.

As to `CCN(c1cc(-c2ccc(CN3CCC(/C=C/S(=O)(=O)c4ccccc4)CC3)cc2)cc(C(=O)NCc2c(C)cc(C)[nH]c2=O)c1C)C1CCOCC1`, the growth was 71.6% in assay [1]; 51.3% in assay [2]; 76.8% in assay [3]; 94% in assay [4]; 44.3% in assay [5]; 56.9% in assay [6]. The results for the growth in assay [7] and in assay [8] were 101% and 76.1%, respectively.

Turning to `C=C1C(=O)O[C@@H]2[C@H]3[C@H](COC(C)=O)[C@@H](OC(C)=O)C[C@H]3C(=C)[C@@H](O)C[C@@H]12`, the growth in assay [1] is 90.5%; in assay [2], 94.2%; in assay [3], 101%; in assay [4] it was 84.4%; in assay [5], 76.8%; in assay [6], 75.7%. Further, the growth in assay [7] is 109%; in assay [8], 99.8%.

As to `COc1nc2ccc(C)cc2cc1/C=[N+](\[O-])c1ccccc1`, the growth in assay [1] was 66.5%; in assay [2] it was 95.8%; in assay [3] it was 96.9%; in assay [4] it was 49.9%; in assay [5], 58.6%; in assay [6], 15.1%. Also, the growth in assay [7] is 98.2%; in assay [8] it was 90.5%.

On to `FC(F)(F)Sc1ccc(/C=C/c2cc(/C=C/c3ccc(SC(F)(F)F)cc3)n(-c3ccccc3)n2)cc1`, for which the growth in assay [1] was 84.3%; in assay [2], 103%; in assay [3], 91.7%; in assay [4] it was 94.9%; in assay [5], 89%; in assay [6] it was 94.3%. For the same compound, the growth in assay [7] was 101%; in assay [8] it was 95.2%.

With `Nc1c(C(=O)Nc2ccncc2)sc2nc3c(cc12)CCCCCCCC3`, the growth in assay [1] is -71.2% (active); in assay [2], -60.8% (active); in assay [3], -89.9% (active); in assay [4], -69.2% (active); in assay [5], -83.4% (active); in assay [6], -76.3% (active). Further, the growth is -54.3% (active) in assay [7] and -80.4% (active) in assay [8].

`Brc1ccc(/C=C(/C2=NCCN2)n2ccc3ccccc32)cc1`: the growth in assay [1] was 53.1%; in assay [2] it was 80.3%; in assay [3] it was 58.2%; in assay [4] it was 71.8%; in assay [5], 30.2%; in assay [6] it was 52.9%. For the same compound, the figures for the growth in assay [7] and in assay [8] were 48.5% and 80.4%, respectively.

Consider `COC(=O)[C@H]1Cc2c([nH]c3ccccc23)[C@@H](c2cccs2)N1`, for which the growth in assay [1] is 92.9%; in assay [2], 102%; in assay [3], 100%; in assay [4] it was 100%; in assay [5], 103%; in assay [6] it was 104%. Also, the growth in assay [7] is 102%; in assay [8], 100%.

As for `COc1cc(CO)cc2cc3ccccc3nc12`, the growth in assay [1] is 101%; in assay [2], 102%; in assay [3] it was 104%; in assay [4], 102%; in assay [5], 79.9%; in assay [6] it was 98.5%. The growth in assay [7] is 106%; in assay [8], 102%.

In the case of `O=C1OCC2=C1C(c1cccc(C(F)(F)F)c1)c1cc3c(cc1N2CCO)CCC3` (configuration not stated), the growth was 75% in assay [1]; 22% in assay [2]; -44.3% (active) in assay [3]; 24% in assay [4]; 16.3% in assay [5]; 4.17% (active) in assay [6]. The growth in assay [7] is 11.2%; in assay [8] it was 4.92% (active).

`CN(C)CCCn1c2nc(=O)[nH]c(=O)c-2nc2cc(Cl)c(Cl)cc21`: the growth was 34.8% in assay [1]; 113% in assay [2]; 106% in assay [3]; 13.6% in assay [4]; 4.93% (active) in assay [5]; -18.5% (active) in assay [6]. Further, the growth is 91.6% in assay [7] and 57.5% in assay [8].

Take `COCCOc1cc2ncnc(N3CCN(S(=O)(=O)c4ccccc4Cl)CC3)c2cc1OCCOC`: the growth in assay [1] was 80.6%; in assay [2] it was 89.5%; in assay [3], 10.5%; in assay [4], 79.9%; in assay [5], 49.3%; in assay [6] it was 89.7%. Also, the growth was 79.6% in assay [7] and 69.7% in assay [8].

On to `Cn1cc2c(=O)nc3c(-c4nc5ccccc5[nH]4)n[nH]n3c2n1`, for which the growth was 67.6% in assay [1]; 34.7% in assay [2]; 73.9% in assay [3]; 97.2% in assay [4]; 65.7% in assay [5]; 80.6% in assay [6]. The growth was 84.8% in assay [7] and 73.9% in assay [8].

Turning to `COc1ccc(Oc2nc(Nc3ccc(N4CCOCC4)cc3)ncc2NC(=O)c2cc(OC)cc(OC)c2)cc1`, the growth in assay [1] is 93.6%; in assay [2], 90.1%; in assay [3] it was 40.4%; in assay [4], 71.4%; in assay [5], 76.9%; in assay [6] it was 87.9%. Besides, the growth in assay [7] is 98.4%; in assay [8] it was 79.3%.
